In PubChem BioAssay AID488969 (Vanderbilt High Throughput Screening Facility, 2010) one finds z-score data, which are given here for 111 compounds.

In all, about 110,000 compounds were measured (“z-score”: median about -0.1, highest 2% from about 2 on). The sample as a whole holds a higher share of the highest values than the screen did. The source made the active and inactive calls.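 The calls were made as follows: active = z-score in the third read window above 3 or below -3; inactive = the rest.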

In the assay the target is Metabotropic glutamate receptor 8 (Rattus norvegicus) (UniProt P70579). Kind of assay: mGluR8 Gi/Go-coupled signaling modulation – cell-based, rat, thallium flux, HTS, primary screen (AID 488969). The conditions noted are these: HEK293 rat mGluR8, GIRK (G protein-gated inwardly rectifying potassium channel) thallium flux, FluoZin2; at 10 µM; stronger effect = higher value; submaximal glutamate (EC20) added with thallium.
Chain of Metabotropic glutamate receptor 8 (Rattus norvegicus) (P70579 whole entry, looked up): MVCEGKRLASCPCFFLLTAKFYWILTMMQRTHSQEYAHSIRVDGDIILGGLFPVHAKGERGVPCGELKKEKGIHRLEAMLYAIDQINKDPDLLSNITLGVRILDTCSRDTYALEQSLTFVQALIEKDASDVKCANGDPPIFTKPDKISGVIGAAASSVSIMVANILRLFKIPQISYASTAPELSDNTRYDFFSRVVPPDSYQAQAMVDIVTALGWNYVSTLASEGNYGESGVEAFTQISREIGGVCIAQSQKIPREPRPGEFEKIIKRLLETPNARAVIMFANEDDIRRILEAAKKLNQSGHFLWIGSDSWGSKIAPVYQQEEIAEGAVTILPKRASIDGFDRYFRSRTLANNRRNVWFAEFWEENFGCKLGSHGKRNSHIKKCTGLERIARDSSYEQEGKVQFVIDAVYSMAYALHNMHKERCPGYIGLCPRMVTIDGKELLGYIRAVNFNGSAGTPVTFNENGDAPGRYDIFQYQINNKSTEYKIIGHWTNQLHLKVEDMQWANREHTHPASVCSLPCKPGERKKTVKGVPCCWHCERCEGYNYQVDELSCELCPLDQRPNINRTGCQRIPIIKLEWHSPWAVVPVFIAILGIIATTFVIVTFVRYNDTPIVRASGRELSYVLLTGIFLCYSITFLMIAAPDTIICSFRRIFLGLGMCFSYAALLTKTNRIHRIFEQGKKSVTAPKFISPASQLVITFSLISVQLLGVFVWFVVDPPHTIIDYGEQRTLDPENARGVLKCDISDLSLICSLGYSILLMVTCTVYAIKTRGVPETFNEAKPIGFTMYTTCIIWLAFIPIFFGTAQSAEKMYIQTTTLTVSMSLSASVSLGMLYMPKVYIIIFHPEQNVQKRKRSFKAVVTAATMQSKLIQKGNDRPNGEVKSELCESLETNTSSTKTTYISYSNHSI
For the compound `CCn1cc(C(=O)OCC(=O)c2cc(C)n(-c3ccccc3F)c2C)c(=O)c2ccc(C)nc21`, the z-score was -0.711.

Compound `CCOC(=O)C(NC(=O)NCc1ccc(OC)cc1)(OCC)C(F)(F)F` (stereo unspecified) came in with a z-score of -0.306.

On to `CCN=c1scc(C)n1/N=C/c1ccsc1`, for which the z-score was -0.0195.

Regarding `COc1ccc(CNC(=O)CSCc2ccccc2Cl)cc1`, the z-score is 4.96 (active).

On to `Cc1ccc(C2CC(=O)c3cnc(NC(=O)c4ccco4)nc3C2)cc1` (stereo unspecified), for which the z-score is -0.398.

For `COc1ccc(-c2csc(NC(=O)CN3C(=O)CCC3=O)n2)cc1OC`, the z-score is -0.147.

With `CC(C)C(=O)Nc1cccc(NC(=O)c2cc3ccccc3o2)c1`, the z-score is 7.7 (active).

The compound `COC(=O)c1c(C)[nH]c(C(=O)OCC(=O)NCC(C)C)c1C` displayed a z-score of -0.00108.

For `Cc1cc(F)ccc1NCC(=O)Nc1ccccc1Br`, the z-score stood at 1.92.

In turn, `O=C(NC(=S)Nc1nc(-c2ccccc2)cs1)c1cccs1` showed a z-score of 1.03.

Turning to `C=CCN(CC=C)S(=O)(=O)c1ccc(NC(=S)NC(=O)/C=C/c2ccc(C)cc2)cc1`, the z-score worked out at -0.0815.

Turning to `CCOc1ccc(NC(=O)CSc2nnc(CCNC(=O)c3ccc(OC)cc3)n2CC)cc1`, the z-score was -0.0739.

On to `Cc1cccc(NC(=S)NNC(=O)c2csc3c2CCC(C)C3)c1` (stereo unspecified), for which the z-score was 9.39 (active).

In the case of `COc1cccc(-n2c(=O)[nH]cc(C(=O)Nc3ccc(NC(C)=O)cc3)c2=O)c1`, the z-score was -0.503.

In turn, `CC(=O)NNC(=O)CC(=O)Nc1nc(C23CC4CC(CC(C4)C2)C3)cs1` returned a z-score of -0.221.

Turning to `O=C(NC(=S)Nc1ccc(N2CCCCC2)cc1)c1cccs1`, the z-score is 11 (active).

`FC(F)(F)c1nnc2ccc(N3CCCC3)nn12`: the z-score was -0.343.

`Cc1ccc(CN2CCNC(=O)C2CC(=O)O)cc1` (stereo unspecified) registered a z-score of -0.134.

The compound `COc1ccc(NS(=O)(=O)c2ccc(NC(=O)c3ccc(N(C)S(C)(=O)=O)cc3)cc2)c(OC)c1` registered a z-score of -0.141.

`COc1ccc(N2CCc3c(C)nc4c(OC)cc(OC)cc4c32)c(OC)c1` showed a z-score of 0.775.

For `CN1C(=O)c2ccccc2N(C)C1c1cccs1` (stereo unspecified), the z-score was -1.51.

Consider `C/C=C(\C)c1nnc(NC(=O)c2ccco2)s1`, for which the z-score was -0.358.

Consider `O=C(Nc1nnc(-c2ccc(Cl)cc2)o1)c1cccc(N2C(=O)CCC2=O)c1`, for which the z-score is 3.29 (active).

`CC1=C(C(N)=O)C(c2cccnc2)n2nc(-c3cccc(Cl)c3)nc2N1` (stereo unspecified) yielded a z-score of 0.192.

`O=C(CCSc1ccc(Cl)cc1)NC1CCCCC1` returned a z-score of -0.109.

Turning to `COc1ccc(-c2nnc(SCC(=O)Oc3ccc(C)cc3)o2)cc1`, the z-score was determined as -0.915.

The compound `Cc1ccc(Cn2c(CN3CC(C)OC(C)C3)nc3c2c(=O)[nH]c(=O)n3C)cc1` (stereo unspecified) gave a z-score of 0.0226.

`S=c1[nH]nc(C2CCCCC2)n1/N=C/C(Cl)=C\c1ccccc1`: the z-score stood at -0.0746.

Compound `C=CCOc1ccc(/C(O)=C2\C(=O)C(=O)N(CCCOC)C2c2ccc(O)c(OC)c2)cc1` (stereo unspecified) gave a z-score of -0.44.

For the compound `Cc1ccc(C(=O)CC(=O)c2cc(Cl)ccc2O)cc1`, the z-score is 7.14 (active).

Compound `COC(=O)c1cn(-c2ccc(Cl)cc2)c(=O)c2ccccc12` displayed a z-score of -0.29.

Turning to `S=c1[nH]nc(-c2ccco2)n1/N=C/c1cccc(Cl)c1Cl`, the z-score is 5.73 (active).

The compound `CC(C)(C)c1ccc(OCc2ccc(C(=O)N/N=C/c3ccc([N+](=O)[O-])cc3)o2)cc1` gave a z-score of -0.4.

Regarding `O=C(CNC(=O)C12CC3CC(CC(C3)C1)C2)N1CCN(S(=O)(=O)c2cccs2)CC1`, the z-score was -0.178.

Take `Clc1ccc(Cn2ncc3c(N4CCCCC4)ncnc32)cc1`: the z-score is -0.535.

Compound `O=C(CCCOc1ccc(Cl)cc1Cl)Nc1ccncc1` displayed a z-score of 2.21.

In turn, `Cc1nc(C)c(C(=O)N/N=C/c2cn(C)c3ccccc23)s1` gave a z-score of 0.0943.

`CC(=O)c1ccc(N2CCN(C(=S)Nc3cccc(Cl)c3)CC2)cc1` displayed a z-score of -0.152.

As to `CCN(CCO)c1ncnc2c1sc1nc(CC(C)C)c3c(c12)CC(C)(C)OC3`, the z-score was -0.758.

In turn, `CCN1CNC(=S)N(c2ccccc2OC)C1` came in with a z-score of -0.242.

Regarding `COCc1nnc(NC(=O)C(C)C)s1`, the z-score is 3.48 (active).

For the compound `COc1ccc(-c2noc(-c3cc(Cl)ccc3Cl)n2)cc1OC`, the z-score was 3.41 (active).

For `C/C(=N\NC(=S)Nc1ccc(F)cc1)c1ccc2c(c1)OCCO2`, the z-score was 6.87 (active).

As to `COc1ccc(Nc2nc(C)cc(C)c2C#N)cc1`, the z-score is 0.405.

`Cc1c(Cl)cccc1NC(=O)CNc1cccc(S(=O)(=O)N(C)C)c1` came in with a z-score of -0.138.

On to `O=S1(=O)C=C(SCc2ccccc2)Nc2ccccc21`, for which the z-score is -0.11.

Consider `O=C(C1CCCCC1)N1CCC(c2nc3ccccc3[nH]2)CC1`, for which the z-score was -0.166.

Consider `Cn1cc(S(=O)(=O)CC(=O)Nc2ccc(Br)cc2)c2ccccc21`, for which the z-score amounted to -0.0267.

`Cn1cnnc1SC(C(=O)Nc1ccc(F)cc1)c1ccccc1` (stereo unspecified): the z-score amounted to -0.0653.

Compound `COC(=O)c1cc2ccccc2c(-c2c(O)ccc3ccccc23)c1O` registered a z-score of 0.0387.

The compound `O=C(/C=C/c1ccc(S(=O)(=O)N2CCOCC2)cc1)NCc1ccccc1` returned a z-score of -0.687.

On to `Cn1c(C(=O)NCCCN2CCCCCC2)cc2c(=O)n(C)c3ccccc3c21`, for which the z-score came to 2.52.

In turn, `CCN(CC)c1ccc(NC(=O)/C=C\c2ccccc2Cl)cc1` showed a z-score of -0.341.

In turn, `CC(C)NS(=O)(=O)c1ccc(CCC(=O)Nc2ccc3c(c2)OCO3)cc1` gave a z-score of -0.224.

`Cc1ccc(OCc2nn3c(-c4ccco4)nnc3s2)cc1` showed a z-score of -1.14.

For `CC(C)(C)c1ccc(C(=O)NCC(=O)OCC(=O)Nc2ccc3c(c2)OCCO3)cc1`, the z-score is 0.131.

In turn, `COc1cc(-c2nc3ccccc3c(=O)n2N)cc(OC)c1OC` returned a z-score of -0.0215.

`O=C1CC(C(F)(F)C(F)(F)C(F)(F)F)=Nc2ccccc2N1`: the z-score is 3.4 (active).

Compound `CCN1CCCC1CNC(=O)c1ccc(N2CCCC2=O)cc1` (stereo unspecified) had a z-score of 1.38.

For `CCN1C(=O)/C(=C/c2ccc(C)s2)NC1=S`, the z-score is 15.1 (active).

Compound `CCn1c(SCC(=O)Nc2ccc(C(=O)OC)cc2)nc2cccnc21` gave a z-score of -0.121.

`C=CCNC(=S)NNC(=O)c1cccc(Br)c1` came in with a z-score of -0.0521.

As to `COc1ccc(C(=O)NC(=S)Nc2nc(C)c(C(=O)N(C)C)s2)cc1`, the z-score is -0.0547.

For `Cc1c(Cl)cccc1NC(=S)NNc1ncc(C(F)(F)F)cc1Cl`, the z-score is 0.506.

With `CCN(CC)S(=O)(=O)c1ccc(NC(=O)c2cc(C(=O)OC)cc([N+](=O)[O-])c2)cc1`, the z-score was -0.729.

Take `N#Cc1c(-n2cccc2/C=N/O)sc2c1CCCC2`: the z-score was -0.27.

As for `CCOc1ccc(NC(=O)Nc2ccc(N(C)C(C)=O)cc2)cc1`, the z-score was 0.478.

`COCCCn1c(SCC(=O)N2CCc3ccccc32)nnc1-c1ccco1` registered a z-score of -0.129.

The compound `O=C(NCCO)c1nc2ccccc2s1` gave a z-score of 1.28.

Turning to `Cc1noc(/C=C/N(C)C)c1S(=O)(=O)N1CCCC(C(=O)NCc2ccc(F)cc2)C1` (stereo unspecified), the z-score came out at 2.21.

As for `CCn1c(C(=O)N2CCC(C(=O)N3CCN(c4ccccn4)CC3)CC2)cc2sccc21`, the z-score was 0.181.

As to `CCCOc1ccc(C2/C(=C(\O)c3c(C)[nH]c(C(=O)OC)c3C)C(=O)C(=O)N2CCN(C)C)cc1` (stereo unspecified), the z-score was found to be 0.491.

In turn, `O=C(CSc1ncn(-c2ccccc2)n1)NCc1ccccc1` yielded a z-score of -0.242.

The compound `CC1=C(C(=O)OCC2CCCO2)C(c2ccc(C)o2)C2=C(CC(c3ccc(N(C)C)cc3)CC2=O)N1` (stereo unspecified) displayed a z-score of -0.22.

`NC(=O)C1CCCN(C(=O)Nc2cccc3ccccc23)C1` (stereo unspecified) came in with a z-score of 0.107.

For the compound `S=C(Nc1ccc(Cl)cc1)N1CCCC1`, the z-score is 0.113.

`O=C(NCCN1CCN(Cc2ccccc2)CC1)c1cc2c(=O)[nH]c3ccccc3c2s1` registered a z-score of 2.15.

For the compound `Cc1ccnc(N2CCC(C(=O)NNC(=O)COc3cccc4ccccc34)CC2)n1`, the z-score was determined as 0.336.

Compound `O=C(Nc1ccccc1C(=O)N/N=C/c1ccco1)c1ccccc1Cl` showed a z-score of 0.924.

`C#CC1(O)CC(C)N(C)C(C)C1` (stereo unspecified): the z-score was found to be -0.0403.

On to `CN(C)S(=O)(=O)c1ccc(C(=O)Nc2nnc(-c3ccc4c(c3)CCCC4)o2)cc1`, for which the z-score is 5.8 (active).

In the case of `C=CCn1c(SCC(=O)c2[nH]c(C)c(C(=O)OCC)c2C)nc2scc(-c3ccc(OC)c(OC)c3)c2c1=O`, the z-score is -0.123.

As for `COc1ccc(N2CCN(CCNC(=O)Nc3ccc(Cl)cc3)CC2)cc1`, the z-score was found to be 0.451.

In the case of `Cc1ccc2oc(C(=O)Nc3nnc(C)s3)c(C)c2c1`, the z-score is -0.9.

As for `COc1ccc(C2c3c(ncn(CCN4CCOCC4)c3=N)Oc3ccc4ccccc4c32)cc1OC` (stereo unspecified), the z-score was 0.922.

As to `COC(=O)C1CCN(C(=O)CSc2ccccc2)CC1`, the z-score was -0.196.

In turn, `COc1ccc(/C=C/C(=O)NC(C)C)cc1Br` had a z-score of -0.339.

Take `Cc1ccc(OCC(O)Cn2c(=N)n(Cc3ccccc3)c3ccccc32)cc1` (stereo unspecified): the z-score is 4.01 (active).

Take `Cc1cccc(NC(=O)Cc2cccs2)n1`: the z-score was -0.58.

Compound `CCSc1nc2c(sc3ccccc32)c(=O)n1C(C)C` displayed a z-score of 0.00726.

`C=CCNc1nc(-c2ccccc2)c(C(=O)OCC)cc1C#N` had a z-score of -0.303.

As for `N#Cc1cn(-c2ccccc2)nc1-c1cc2ccccc2oc1=O`, the z-score is -0.0371.

`CCOC(=O)CSc1nnc(NC(=O)c2cccc([N+](=O)[O-])c2C)s1`: the z-score is 0.774.

`Cc1ccccc1-n1c(-c2csc3ccccc23)n[nH]c1=S`: the z-score is 0.627.

As for `C=CCNC(=S)N/N=C/c1cn(-c2ccccc2)nc1-c1ccc(OC)cc1`, the z-score is -0.184.

In turn, `CC12CC(c3ccccc3O1)N(C(=O)c1ccco1)C(=S)N2c1ccc(F)cc1` (stereo unspecified) showed a z-score of -0.812.

`Cc1c(C(=O)Nc2ccccc2)cn2c(nc3ccccc32)c1C#N` came in with a z-score of -0.348.

`O=C(CO/N=C/c1ccccc1O)N1CCc2ccccc21` gave a z-score of -0.0476.

For `CCOC(=O)N/N=C(C)/C=C/c1ccco1`, the z-score stood at 0.31.

`COc1ccc(N2C(=O)/C(=C/c3cccnc3)NC2=S)cc1`: the z-score is -0.439.

Take `O=C(NCCCn1ccnc1)C(Cc1ccc([N+](=O)[O-])cc1)N1C(=O)c2ccccc2C1=O` (stereo unspecified): the z-score was found to be 2.67.

`Cc1sc2ncnc(SCC(=O)N3CCCC3=O)c2c1C`: the z-score is 2.71.

With `O=C(NCc1ccccc1)C(=O)Nc1nc(C23CC4CC(CC(C4)C2)C3)cs1`, the z-score was 3.44 (active).

As for `COc1cccc(C(=O)Nc2nc(-c3ccccc3)c(-c3ccccc3)o2)c1`, the z-score is 7.83 (active).

`CC(C(=O)Nc1ccc(Cl)cc1)c1ncc(C(F)(F)F)cc1Cl` (stereo unspecified): the z-score was -0.108.

Turning to `CC(C)(C)NC(=O)/C(=C/c1ccco1)c1ccccc1`, the z-score amounted to -0.0597.

As for `CC1CCC(C(C)C)C(OC(=O)CSc2nc(N)cc(=O)[nH]2)C1` (stereo unspecified), the z-score amounted to -0.124.

Consider `COc1cccc(C(=O)/C=C/Nc2cccc(O)c2)c1`, for which the z-score is -0.665.

In turn, `COc1cc2nc(-c3ccc(Br)o3)oc(=O)c2cc1OC` yielded a z-score of -1.58.

Turning to `C/C(CC(=O)NCC(C)C)=N\NC(=O)COc1cc(C)c(Br)cc1Br`, the z-score was 5.36 (active).

As to `Cc1ccc2c(c1)NC(=O)CC(c1ccccc1)=N2`, the z-score is 8.23 (active).
